This is part of a sample that, as a whole, favours compounds with a hit. Of some 83,000 tested, about 20% had one in any assay.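 Plates (96-well) were seeded with cells, treated with compound at one concentration, and incubated for 48 hours before percent growth was determined.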 Unmarked numbers belong to inactive results. Calls of active or inactive are those of the source. Rule for the calls: active = growth percent below 10; inactive = the rest.
How the values were obtained:
Test in all cases: NCI-60 one-dose screen, 48 h (100 = growth as untreated, 0 = no growth, -100 = all killed)
Details in all cases: 10 µM unless noted
NCI-H23 lung = tested on: NCI-H23 lung
HOP-62 NSCLC = tested on: HOP-62 NSCLC
NCI-H460 lung = tested on: NCI-H460 lung
HOP-92 NSCLC = tested on: HOP-92 NSCLC
NCI-H522 lung = tested on: NCI-H522 lung
A549/ATCC NSCLC = tested on: A549/ATCC NSCLC
786-0 renal = tested on: 786-0 renal
COLO 205 colon = tested on: COLO 205 colon
DU-145 prostate = tested on: DU-145 prostate
K-562 leukemia = tested on: K-562 leukemia
MALME-3M melanoma = tested on: MALME-3M melanoma
SF-268 CNS = tested on: SF-268 CNS
SF-539 CNS = tested on: SF-539 CNS
UACC-257 melanoma = tested on: UACC-257 melanoma
M14 melanoma = tested on: M14 melanoma
HCT-15 colon = tested on: HCT-15 colon
MDA-MB-231 breast = tested on: MDA-MB-231 breast
RXF 393 renal = tested on: RXF 393 renal
SF-295 CNS = tested on: SF-295 CNS

Row | SMILES | growth (NCI-H23 lung) | growth (HOP-62 NSCLC) | growth (NCI-H460 lung) | growth (HOP-92 NSCLC) | growth (NCI-H522 lung) | growth (A549/ATCC NSCLC) | growth (786-0 renal) | growth (COLO 205 colon) | growth (DU-145 prostate) | growth (K-562 leukemia) | growth (MALME-3M melanoma) | growth (SF-268 CNS) | growth (SF-539 CNS) | growth (UACC-257 melanoma) | growth (M14 melanoma) | growth (HCT-15 colon) | growth (MDA-MB-231 breast) | growth (RXF 393 renal) | growth (SF-295 CNS)
1 | CC(=O)SC1CC(=O)C=C2CCC3C4CCC(=O)OC4(C)CCC3C21C (configuration not stated) | 111% | 106% | 115% | 97.6% | 92.7% | 105% | 101% | 116% | 116% | 103% | 195% | 105% | 94.9% | 100% | 97.7% | 106% |  |  | 
2 | COc1ccc(C)c2sc(N(Cc3cccnc3)C(=O)c3ccc(C#N)cc3)nc12 | 7.42% (active) | 7.67% (active) | -24.4% (active) | -3.64% (active) | -22.2% (active) | 6.76% (active) | -12.2% (active) | 1.84% (active) | 17.3% | 4.61% (active) | -15.2% (active) | 10.9% | -26% (active) | -15.5% (active) | 4.95% (active) | 17.5% | -4% (active) | -31% (active) | -28.9% (active)
3 | Cc1ccc(C(=O)c2oc3ccc4c(C)cc(=O)oc4c3c2C)cc1 | 40.4% | 61.3% | 3.14% (active) | 9.32% (active) | 25.7% | 14.8% | 57.3% | -59.7% (active) | 64.7% | 11.7% |  | 52.1% | 46.7% | -4.34% (active) | 42.5% | 23% | 46.8% | 37.2% | 4.06% (active)
4 | CCOC(=O)c1c2c(n3cccc(Cl)c13)C(=O)c1ncccc1C2=O | 34.2% | 41.9% | 10% | 87.6% | 81.3% | 38.4% | 73.9% | 73.5% | 45.8% | 62.3% | 42.7% | 41.1% | 77.2% | 60.8% | 22.6% | 25.6% | 24.9% |  | 63.9%
5 | C#CCn1cc(C=C2C(=O)N(C)C(=O)N(C)C2=O)c2cc(Cl)ccc21 | 110% | 107% | 106% | 107% | 88.7% | 120% | 111% | 122% | 112% | 106% | 97.9% | 96.8% | 94.5% | 112% | 108% | 111% | 105% | 103% | 96.4%
6 | O=c1oc2ccc(-c3ccc(F)cc3F)cc2c(=O)n1-c1cccc(C(F)(F)F)c1 | 1.75% (active) | 3.5% (active) | 4.14% (active) | -26.6% (active) | -10.7% (active) | 7.26% (active) | 0.874% (active) | 17.9% | 20.1% | 10.9% | -24% (active) | 12.7% | 9.91% (active) | -14.2% (active) | 18.3% | 13% | -16% (active) | -8.07% (active) | -0.824% (active)
7 | COc1cc(CNC(=O)Cc2ccccc2)ccc1OCc1cn(-c2ccc(F)cc2)nn1 | 94.9% | 104% | 101% | 107% | 90.1% | 97.5% | 104% |  | 108% | 91.8% | 114% | 98.1% | 99.5% | 97.7% | 101% | 106% | 89.5% | 125% | 101%
